Results published in the supplement of paper PMC8728848.
This excerpt belongs to a sample that is enriched for the strongest signals.

Tests used:
Assay in all cases: glycan array binding signal (z-score within array); higher = stronger binding
Settings in all cases: glycan notation: IUPAC condensed, linker removed
[1] = target: Gal3S(b1-4)GlcNAc
In short: (§1)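 Glycan array data were curated from 3228 arrays in the Consortium for Functional Glycomics database and kept only where the protein sequence was available. Glycan names were converted to IUPAC-condensed notation, and columns mapping to the same glycan were averaged. The binding signal is a within-array Z-score, averaged across arrays of the same protein sequence at different concentrations or buffers and across linkers. Negative Z-scores can be read as non-binding.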

[2] = target: Gal3S(b1-4)[Fuc(a1-3)]Glc6S
In short: as §1

[3] = target: Gal4S(b1-4)GlcNAc
In short: as §1

[4] = target: Gal6S(b1-4)Glc6S
In short: as §1

[5] = target: GalNAc(b1-3)Gal
In short: as §1

[6] = target: GalNAc(b1-3)Gal(a1-4)Gal(b1-4)GlcNAc(b1-3)Gal(b1-4)Glc
In short: as §1

[7] = target: GalNAc3S(b1-4)GlcNAc3S
In short: as §1

[8] = target: GalNAc4S6S(b1-4)GlcNAc
In short: as §1

[9] = target: Glc(a1-6)Glc(a1-6)Glc
In short: as §1

[10] = target: GlcA(b1-3)GlcNAc
In short: as §1

[11] = target: GlcNAc(b1-2)[GlcNAc(b1-4)]Man(a1-3)[GlcNAc(b1-4)][GlcNAc(b1-2)[GlcNAc(b1-6)]Man(a1-6)]Man(b1-4)GlcNAc(b1-4)[Fuc(a1-6)]GlcNAc
In short: as §1

[12] = target: GlcNAc(b1-3)Gal(b1-4)GlcNAc
In short: as §1

[13] = target: GlcNAc(b1-3)Gal(b1-4)GlcNAc(b1-3)Gal(b1-4)GlcNAc(b1-2)Man(a1-3)[GlcNAc(b1-3)Gal(b1-4)GlcNAc(b1-3)Gal(b1-4)GlcNAc(b1-2)Man(a1-6)]Man(b1-4)GlcNAc(b1-4)[Fuc(a1-6)]GlcNAc
In short: as §1

[14] = target: Man(a1-2)Man(a1-3)Man
In short: as §1

[15] = target: Neu5Ac(a2-3)Gal(b1-4)GlcNAc
In short: as §1

[16] = target: Neu5Ac(a2-3)Gal(b1-4)GlcNAc(b1-2)[Neu5Ac(a2-3)Gal(b1-4)GlcNAc(b1-6)]Man(a1-6)[Neu5Ac(a2-3)Gal(b1-4)GlcNAc(b1-2)Man(a1-3)]Man(b1-4)GlcNAc(b1-4)GlcNAc
In short: as §1

[17] = target: Neu5Ac(a2-3)Gal(b1-4)GlcNAc(b1-2)[Neu5Ac(a2-3)Gal(b1-4)GlcNAc(b1-6)]Man(a1-6)[Neu5Ac(a2-3)Gal(b1-4)GlcNAc(b1-2)Man(a1-3)][GlcNAc(b1-4)]Man(b1-4)GlcNAc(b1-4)GlcNAc
In short: as §1

[18] = target: Neu5Ac(a2-3)Gal(b1-4)GlcNAc(b1-3)Gal(b1-4)GlcNAc(b1-2)Man(a1-3)[Neu5Ac(a2-3)Gal(b1-4)GlcNAc(b1-3)Gal(b1-4)GlcNAc(b1-2)Man(a1-6)]Man(b1-4)GlcNAc(b1-4)GlcNAc
In short: as §1

[19] = target: Neu5Ac(a2-3)Gal(b1-4)GlcNAc(b1-6)GalNAc
In short: as §1

[20] = target: Neu5Ac(a2-3)Gal(b1-4)[Fuc(a1-3)]GlcNAc(b1-6)[Gal(b1-3)]GalNAc
In short: as §1

[21] = target: Neu5Ac(a2-3)[Neu5Ac(a2-6)]GalNAc
In short: as §1

[22] = target: Neu5Ac(a2-6)Gal(b1-4)Glc
In short: as §1

[23] = target: Neu5Ac(a2-6)Gal(b1-4)GlcNAc(b1-2)Man(a1-3)[GlcNAc(b1-4)][Neu5Ac(a2-6)Gal(b1-4)GlcNAc(b1-2)Man(a1-6)]Man(b1-4)GlcNAc(b1-4)GlcNAc
In short: as §1

[24] = target: Neu5Ac(a2-6)Gal(b1-4)GlcNAc(b1-2)Man(a1-3)[Neu5Ac(a2-6)Gal(b1-4)GlcNAc(b1-2)Man(a1-6)]Man(b1-4)GlcNAc(b1-4)GlcNAc
In short: as §1

[25] = target: Neu5Ac(a2-6)Gal(b1-4)GlcNAc(b1-2)Man(a1-6)Man(b1-4)GlcNAc(b1-4)GlcNAc
In short: as §1

[26] = target: Neu5Ac(a2-6)Gal(b1-4)GlcNAc(b1-2)Man(a1-6)[Gal(b1-4)GlcNAc(b1-2)Man(a1-3)]Man(b1-4)GlcNAc(b1-4)GlcNAc
In short: as §1

[27] = target: Neu5Ac(a2-6)Gal(b1-4)GlcNAc(b1-2)Man(a1-6)[GlcNAc(b1-2)Man(a1-3)]Man(b1-4)GlcNAc(b1-4)GlcNAc
In short: as §1

[28] = target: Neu5Ac(a2-6)Gal(b1-4)GlcNAc(b1-3)Gal(b1-4)GlcNAc(b1-6)[Gal(b1-3)]GalNAc
In short: as §1

[29] = target: Neu5Ac(a2-6)GlcNAc(b1-4)GlcNAc(b1-4)GlcNAc
In short: as §1

[30] = target: Neu5Ac(a2-8)Neu5Ac(a2-3)Gal(b1-4)GlcNAc
In short: as §1

[31] = target: Neu5Ac(a2-8)Neu5Ac(a2-3)[GalNAc(b1-4)]Gal(b1-4)Glc
In short: as §1

[32] = target: Neu5Gc(a2-3)Gal(b1-4)GlcNAc(b1-3)Gal(b1-4)GlcNAc(b1-2)Man(a1-3)[Neu5Gc(a2-3)Gal(b1-4)GlcNAc(b1-3)Gal(b1-4)GlcNAc(b1-2)Man(a1-6)]Man(b1-4)GlcNAc(b1-4)GlcNAc
In short: as §1

B1: FimA-N2 (Actinomyces oris) (protein)
chain: MHHHHHHSSGVDLGTENLYFQSNAWIYDVNVYPKNEAIDVDKTIQAQKLNGYGVGSLIKFPVESTAPTLDAKSFYKYFQLKDTLDERLSEVTATDVSLEGTPLQPTDYKVETKQQTVTVTFTAEGLKKIKAAPGKKVSAVFQGKVTKAGNGAITNRAQVISDTLYAEQPPTPETPPTDPENPPTSDEVISRWGDLSIKKVDTHQQGQTKA
[1]
  glycan array binding signal (z-score): 2.69
[2]
  glycan array binding signal (z-score): 3.08
[3]
  glycan array binding signal (z-score): 3.9
[4]
  glycan array binding signal (z-score): -0.257
[5]
  glycan array binding signal (z-score): 2.41
[6]
  glycan array binding signal (z-score): 1.53
[7]
  glycan array binding signal (z-score): 0.248
[8]
  glycan array binding signal (z-score): -0.331
[9]
  glycan array binding signal (z-score): -0.88
[10]
  glycan array binding signal (z-score): 0.654
[11]
  glycan array binding signal (z-score): -0.355
[12]
  glycan array binding signal (z-score): 0.299
[13]
  glycan array binding signal (z-score): -0.07
[14]
  glycan array binding signal (z-score): 0.075
[15]
  glycan array binding signal (z-score): -0.301
[16]
  glycan array binding signal (z-score): -0.853
[17]
  glycan array binding signal (z-score): -0.874
[18]
  glycan array binding signal (z-score): -0.355
[19]
  glycan array binding signal (z-score): 1.38
[20]
  glycan array binding signal (z-score): 1.73
[21]
  glycan array binding signal (z-score): -1.07
[22]
  glycan array binding signal (z-score): 0.148
[23]
  glycan array binding signal (z-score): -1.7
[24]
  glycan array binding signal (z-score): 0.297
[25]
  glycan array binding signal (z-score): -0.759
[26]
  glycan array binding signal (z-score): -1.01
[27]
  glycan array binding signal (z-score): 0.589
[28]
  glycan array binding signal (z-score): -0.597
[29]
  glycan array binding signal (z-score): 0.675
[30]
  glycan array binding signal (z-score): -0.815
[31]
  glycan array binding signal (z-score): -1.37
[32]
  glycan array binding signal (z-score): -0.144
